PHOSPHO1 inh: inhibitors of human PHOSPHO1 phosphatase; Q8TCT1; recombinant PHOSPHO1, absorbance phosphatase assay; inhibition, % at 13.3 µM; 290,000 tested, 1.1% active; AID 1565; in the data active = inhibition above about 60%
aDG glyco up: alpha-DG glycosylation activation; 360,000 tested, 0.22% active; activation, % at 10 µM; Pro5-aDG cells, alpha-DG glycosylation AlphaScreen (IIH6); 0% Pro5, 100% B10-LARGE cell signal;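 active = activation of at least 8% versus controls, or a plate z-score of at least 8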;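 note: Pro5 are CHO cells carrying HIG-tagged alpha-DG that lacks glycosylation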
APOBEC3A inh: human APOBEC3A DNA deaminase inhibition | P31941 | recombinant A3A, FAM/TAMRA ssDNA deamination fluorescence | inhibition, % at 20 µM | 330,000 tested, 0.41% active | AID 493011;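 active = at least 40% inhibition at 20 µM here, with at most 30% in a related deaminase screen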
Target sequence (P31941 whole entry, looked up): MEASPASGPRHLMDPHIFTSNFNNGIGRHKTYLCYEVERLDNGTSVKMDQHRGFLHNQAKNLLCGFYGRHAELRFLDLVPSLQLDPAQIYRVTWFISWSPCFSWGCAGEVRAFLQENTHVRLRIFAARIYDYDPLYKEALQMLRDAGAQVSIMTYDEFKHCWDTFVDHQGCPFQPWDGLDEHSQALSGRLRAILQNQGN
rCAG binder: r(CAG) repeat RNA binding; TO-PRO-1 dye displacement fluorescence; inhibition, % at 3 µM; 370,000 tested, 1.3% active; AID 651821;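 active = inhibition above the plate cutoff, the mean of all test compounds on that plate plus 3 SD, cut at about 35% in these data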;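 note: higher means more dye released from RNA so lower well fluorescence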
ALR inh: blocks human ALR sulfhydryl oxidase activity; P55789; purified ALR, DTT oxidation, H2O2 HRP-luminol luminescence; inhibition, % (concentration not given with the values); 290,000 tested, 3.8% active; AID 485317;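 active = mean replicate inhibition above about 79%, with every replicate also reaching it, limit read from the data; inconclusive = only one of the two criteria met; inactive = mean below limit and not every replicate reaching it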
APOBEC3G inh: blocks human APOBEC3G single-stranded DNA deamination; AID 493012; inhibition, % at 20 µM; Q9HC16; recombinant A3G, ssDNA deamination FAM/TAMRA fluorescence; 330,000 tested, 0.28% active;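 active = inhibition of at least 40% at 20 µM, with no more than 30% in the related APOBEC3A deaminase screen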
Target sequence (Q9HC16 whole entry, looked up): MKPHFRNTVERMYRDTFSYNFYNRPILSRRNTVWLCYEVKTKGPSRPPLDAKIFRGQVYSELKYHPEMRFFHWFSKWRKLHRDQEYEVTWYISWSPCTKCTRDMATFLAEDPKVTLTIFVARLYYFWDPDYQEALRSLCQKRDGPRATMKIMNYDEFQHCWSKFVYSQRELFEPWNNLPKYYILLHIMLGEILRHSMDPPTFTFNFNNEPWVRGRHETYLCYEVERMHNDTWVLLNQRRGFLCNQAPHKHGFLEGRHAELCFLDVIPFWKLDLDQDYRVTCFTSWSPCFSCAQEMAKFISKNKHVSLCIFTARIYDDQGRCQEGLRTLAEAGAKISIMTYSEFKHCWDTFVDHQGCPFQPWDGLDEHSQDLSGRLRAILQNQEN
rCAG binder conf: r(CAG) RNA repeat binding, confirmation. shares compounds with rCAG binder. TO-PRO-1 dye displacement fluorescence. inhibition, % at 3 µM. 4,300 tested, 70% active. AID 652065;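 active = inhibition above a per-plate cutoff, the mean inhibition of sample wells plus 3 SD, cut at about 35% in these data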;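 note: loss of TO-PRO-1 fluorescence as compound displaces dye from 1x1 AA loop RNA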
DNA CAG counter: disrupts DNA CAG TO-PRO-1 complex, flagging rCAG hits | shares compounds with rCAG binder | d(CAG) DNA oligo TO-PRO-1 dye displacement, fluorescence | inhibition, % at 3 µM | 4,300 tested, 94% active;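 active = inhibition above its plate's cutoff, the mean test-well inhibition plus 3 SD, cut at about 4.8% in these data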;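 note: hits displace the dye from DNA and so lower well fluorescence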
dCAG dye DR: disrupts DNA CAG TO-PRO-1 complex in dose response | IC50, µM | shares compounds with rCAG binder | AID 686960 | 250 tested, 20% active | DNA CAG/GTC duplex TO-PRO-1 dye displacement fluorescence; in the data active = IC50 below about 10 µM
Large screens that a line does not name were inactive (follow-up assays come after a bar, where shown); ! = a repeat was not active. Compounds with a hit are over-represented: about 5.4% of the library has one in this group of screens.

COC(=O)[C@]1(C)CN(C(=O)OC(C)(C)C)C2=C1C(=O)C[C@@](C)(C(=O)OC(C)(C)C)C2	none (no result: PHOSPHO1 inh, aDG glyco up, APOBEC3A inh, ALR inh, APOBEC3G inh)
O=C(O)c1ccc(N2N=C(c3ccccc3)CC2c2ccccc2)cc1 (configuration not stated)	rCAG binder 43.8, ALR inh 92.0 | rCAG binder conf 46.9 | DNA CAG counter 12.4
N/C(=N\N=C\c1ccnc2ccccc12)SC1CC(=O)N(c2ccc(Br)cc2)C1=O (configuration not stated)	none
COc1cccc(OCC(=O)NNC(=S)Nc2ccc(Cl)cc2Cl)c1	rCAG binder 57 (no result: ALR inh) | rCAG binder conf 47 | DNA CAG counter 15
CCOC(=O)c1ccc(NC(=S)NNC(=O)c2cc(-c3cccnc3)nc3ccccc23)cc1	rCAG binder 78.3 | rCAG binder conf 79.7 | DNA CAG counter 36.9
O=C1CC(c2ccccc2)=NN1c1ccccc1	rCAG binder 52.5 (no result: PHOSPHO1 inh, APOBEC3A inh, ALR inh, APOBEC3G inh) | rCAG binder conf inactive | DNA CAG counter 4.8
Cc1ccc(S(=O)(=O)/N=C2\C=C(Nc3cccc(C(=O)O)c3)C(=O)c3ccccc32)c(C)c1	rCAG binder 76 | rCAG binder conf 83 | DNA CAG counter 50
COc1ccc2[nH]cc(C(C)c3ccccc3O)c2c1 (configuration not stated)	none (no result: PHOSPHO1 inh, aDG glyco up, APOBEC3A inh, ALR inh, APOBEC3G inh)
O=C(O)CCCC(=O)OCCCc1cc2ccccc2c(=O)o1	none (no result: PHOSPHO1 inh, aDG glyco up, APOBEC3A inh, ALR inh, APOBEC3G inh)
CCSc1nnc(NC(=O)c2nc(S(=O)(=O)Cc3ccc(F)cc3)ncc2Cl)s1	rCAG binder 36 | rCAG binder conf inactive | DNA CAG counter 5.8
O=C(/C=C/c1ccco1)Nc1ccc2nn(-c3ccccc3)nc2c1	rCAG binder 40 (no result: APOBEC3A inh, APOBEC3G inh) | rCAG binder conf inactive | DNA CAG counter 13
CC1=NN(c2ccc(Cl)c(C(=O)O)c2)C(=O)C1	none
CCOc1ccc(N2C(=O)CC(Sc3nc(-c4cccs4)cc(C(F)(F)F)c3C#N)C2=O)cc1 (configuration not stated)	rCAG binder 54 | rCAG binder conf inactive | DNA CAG counter 13
CCNC(=S)NNC(=O)c1cc(-c2cccc(OCC)c2)nc2ccccc12	none
CCN(CC)N=Nc1ccc(S(=O)(=O)Nc2nc(C)cc(C)n2)cc1	rCAG binder 43! | rCAG binder conf inactive | DNA CAG counter inactive
CC1=CCC(C(=O)O)C(C(=O)Nc2ccc(-c3nc4ccc(C)cc4s3)cc2)C1 (configuration not stated)	rCAG binder 66.8 | rCAG binder conf 73.2 | DNA CAG counter 35.8
Cc1[nH]n(-c2ccccc2)c(=O)c1C(c1ccc(O)c([N+](=O)[O-])c1)c1c(C)[nH]n(-c2ccccc2)c1=O	rCAG binder 46 (no result: PHOSPHO1 inh) | rCAG binder conf inactive | DNA CAG counter 7.8
COC(=O)C1CN(Cc2ccc(OC)cc2)CCS(=O)(=O)N1Cc1cn(Cc2ccccc2)nn1 (configuration not stated)	none (no result: PHOSPHO1 inh, aDG glyco up, APOBEC3A inh, ALR inh, APOBEC3G inh)
COc1ccc2c(c1)[C@@]1(OCCC=C[C@H]1C)C(=O)N2Cc1ccc(F)cc1	none (no result: PHOSPHO1 inh, aDG glyco up, APOBEC3A inh, ALR inh, APOBEC3G inh)
O=C(O)/C(=C\c1cccc([N+](=O)[O-])c1)c1ccc(S(=O)(=O)N2CCCCC2)s1	rCAG binder 38 | rCAG binder conf 44 | DNA CAG counter 14
CC(C)n1c(CNC(=O)c2ccccc2F)nnc1SCC(=O)NC1CCCCC1	rCAG binder 46.3 (no result: PHOSPHO1 inh, APOBEC3A inh, ALR inh, APOBEC3G inh) | rCAG binder conf inactive | DNA CAG counter 18.2
N#Cc1c(-c2c(Cl)cccc2Cl)noc1/C=C/Nc1ccc(C(=O)O)cc1	rCAG binder 43.7 | rCAG binder conf 43.5 | DNA CAG counter 10.3
COC(=O)[C@]12C[C@H](CC(=O)N3CCCC3)C(=O)N(Cc3cccc4ccccc34)C1=C[C@H](COCc1ccccc1)O[C@@H]2C	none (no result: PHOSPHO1 inh, aDG glyco up, APOBEC3A inh, ALR inh, APOBEC3G inh)
COc1ccccc1OCC(=O)Nc1cc(NC(=O)COc2ccccc2OC)cc(C(=O)O)c1	rCAG binder 45.6, ALR inh 98.4 | rCAG binder conf inactive | DNA CAG counter inactive
Cc1cccc(-c2nnc(NC(=O)c3cccs3)s2)c1	none
O=C(NN=Cc1c[nH]c2ccccc12)NN=Cc1c[nH]c2ccccc12	none (no result: PHOSPHO1 inh, APOBEC3A inh, ALR inh, APOBEC3G inh)
CC1(C(=O)NS(=O)(=O)c2ccc(F)cc2F)CCN1C(=O)Cc1ccc(-c2ccccc2)cc1 (configuration not stated)	rCAG binder 58 (no result: PHOSPHO1 inh, APOBEC3A inh, ALR inh, APOBEC3G inh) | rCAG binder conf 44 | DNA CAG counter 11
CC(C)CCN1C(=O)c2ccc(C(=O)Nc3ccccc3C(=O)O)cc2C1=O	rCAG binder 55, ALR inh 98 | rCAG binder conf 80 | DNA CAG counter 51
O=C(c1ccc(OC2CCN(Cc3ccccc3O)CC2)cc1)N1CCCCC1	none
CCSc1ncc(Cl)c(C(=O)Nc2ccc(S(=O)(=O)Nc3onc(C)c3C)cc2)n1	rCAG binder 54 | rCAG binder conf inactive | DNA CAG counter 6.9
COc1cccc(-c2noc(CCC(=O)NC3CCCC3)n2)c1	none
CCN(CC)C(=O)CC[C@H]1CC[C@]2(CCCN(C(=O)c3ccno3)C2)O1	none (no result: PHOSPHO1 inh, aDG glyco up, APOBEC3A inh, ALR inh, APOBEC3G inh)
CCCCCCCCCCCCNC[C@@H]1CSCCS(=O)(=O)N1	none (no result: PHOSPHO1 inh, aDG glyco up, APOBEC3A inh, ALR inh, APOBEC3G inh)
CCCC(=O)OC12CCCN(C1)/C(=C/c1cccc(OC)c1)C2 (configuration not stated)	none (no result: PHOSPHO1 inh, aDG glyco up, APOBEC3A inh, ALR inh, APOBEC3G inh)
CC(C)C[C@H]1COc2cccc(F)c2S(=O)(=O)N1Cc1cn(CC2CCCCC2)nn1	none (no result: PHOSPHO1 inh, aDG glyco up, APOBEC3A inh, ALR inh, APOBEC3G inh)
CC1=NN(C(N)=S)C(=O)C1N=Nc1ccc(O)cc1 (configuration not stated)	none (no result: ALR inh)
COc1cc(C(C)=O)ccc1OCC(=O)NCc1ccccc1CN1CCCC1	none (no result: PHOSPHO1 inh, APOBEC3A inh, ALR inh, APOBEC3G inh)
Cc1ccc(-c2c(NC(=O)Nc3ccccc3)nc3ncccn23)cc1	none (no result: PHOSPHO1 inh, aDG glyco up, APOBEC3A inh, ALR inh, APOBEC3G inh)
CC(=O)c1cc(-c2ccccc2-c2ccccc2)c(=O)n2c1CCC2	none (no result: PHOSPHO1 inh, aDG glyco up, APOBEC3A inh, ALR inh, APOBEC3G inh)
CN=c1scc(-c2ccccc2F)n1/N=C/c1ccc[nH]1	ALR inh inconclusive
CN(c1ccc(C(=O)N2CCCCC2)cc1)S(C)(=O)=O	none
COC(=O)C(NNc1ccc(F)cc1)(NC(=O)c1ccccc1)C(F)(F)F (configuration not stated)	none (no result: APOBEC3A inh, APOBEC3G inh)

Assay outcomes: PubChem BioAssay, several laboratories
